Bioassay records deposited in PubChem BioAssay by several laboratories.
Rows were chosen to be rich in hits. Some 1.2% of all compounds tested hit in one or more screens of this group.
Phagocyt inh: inhibitors of macrophage phagocytosis, primary screen, imaging, J774A.1 cells, IgG beads; J774A.1 macrophage IgG-bead phagocytosis; 110,000 tested, 0.07% active; inhibition, % at 5 µM;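 active = inhibition above the mean of the plate negative controls plus 5 SD, cut at about 13% in these data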;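 also: phagocytic index as fraction of beads internalized from green versus red external bead signal; plate controls were DMSO negative control for no effect and cytochalasin-D positive control for full effect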
IL1B NFkB inh: inhibitors of IL-1B driven NFkB p65 nuclear import, primary screen, imaging, HUVEC, IL-1B stimulus, high-content imaging; HUVEC IL-1B NFkB p65 nuclear translocation imaging; inhibition, % at 2 µM; 94,000 tested, 0.43% active; AID 796, 2007;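 active = inhibition above about 30% together with a positive call from visual inspection of the well image, limit read from the data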;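 also: nuclear over cytoplasmic p65 intensity ratio measured by imaging; 0% = IL-1B stimulated DMSO wells and 100% = unstimulated DMSO wells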
HUVEC tox TNFa: cytotoxicity in TNFa-stimulated HUVEC, primary screen, cytotoxicity control for VCAM1 expression modulator project, imaging, Hoechst nuclei count; cell count reduction, % at 2 µM; 93,000 tested, 0.17% active; HUVEC TNFalpha-stimulated, Hoechst cell count;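 active = cell count reduction exceeding the screen mean by over 5 SD, scaled to untreated wells per plate, cut at about 78% in these data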;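 also: cells counted after 24 h of TNF alpha exposure following the 1 h pretreatment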
VCAM1 TNFa inh: inhibitors of TNFa-induced VCAM1 expression, primary screen, imaging, HUVEC, TNFa stimulus, immunofluorescence. HUVEC TNFa-induced VCAM-1 immunofluorescence, high-content imaging. inhibition, % at 2 µM. 95,000 tested, 0.48% active;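 active = inhibition above the batch mean plus 3 SD, with images confirmed as a hit by eye, cut at about 37% in these data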;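 also: 0% = TNF-stimulated DMSO wells and 100% = unstimulated control wells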
IL1B NFkB pot: enhancers of NFkB p65 translocation in HUVEC – imaging, IL-1B stimulus, high-content imaging, primary screen. HUVEC IL-1B NFkB p65 nuclear translocation imaging. activation, % at 2 µM. 94,000 tested, 0.3% active;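 active = activation above 40%, about the mean plus 3 SD, also judged a hit on visual image review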;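 also: percent activation is computed from the nuclear over cytoplasmic p65 intensity ratio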
HUVEC tox IL1B: cytotoxicity in IL-1B stimulated HUVEC, primary screen, cytotoxicity control for IL-1B NFkB translocation project, imaging, Hoechst nuclear count, IL-1B stimulus; HUVEC cell count loss; 94,000 tested, 0.41% active; cell count reduction, % at 2 µM;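 active = cell count reduction more than 3 SD above the screen-wide mean, cut at about 70% in these data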;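 also: normalized per plate to untreated control cells as the no-loss baseline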
Active calls of the source: *; / = not tested or not shown.

SMILES	Phagocyt inh	IL1B NFkB inh	HUVEC tox TNFa	VCAM1 TNFa inh	IL1B NFkB pot	HUVEC tox IL1B
COC(=O)Oc1ccc(/C=N/NC(=O)CN(c2ccccc2Cl)S(C)(=O)=O)cc1OC	1	0	-9	-8	0	4
CCN(CC)S(=O)(=O)c1ccc(Cl)c(C(=O)Nc2nncs2)c1	-2	6	-10	-6	-6	3
O=C(Cn1cccc1C(=O)c1ccccc1)NCCN1CCOCC1	/	6	44	82*	-6	2
Cc1ccc(S(=O)(=O)NCCN2CCOCC2)cc1	/	31*	-23	-6	-31	6
Cc1ccc(CN2CCN(/N=C/c3ccc(C)s3)CC2)c(C)c1	-6	/	/	/	/	/
Cc1cc(C)c2nc(SCC(=O)N3CC(=O)Nc4ccccc43)c(C#N)cc2c1	/	13	89*	100*	-13	54
O=C(N/N=C/c1ccc[nH]1)c1ccc([N+](=O)[O-])cc1	-9	/	/	/	/	/
COc1cc(S(=O)(=O)NCC2OCCc3ccccc32)ccc1-n1cnnn1 (stereo not drawn)	-1	7	-44	-5	-7	9
O=C(Oc1cccc(N2C(=O)CCC2=O)c1)c1ccccc1	/	-6	-7	18	6	89*
CN(Cc1ccccc1)S(=O)(=O)c1cccc2cccnc12	0	-6	-1	-4	6	-3
CCOC(=O)c1c(NC(=O)CN2C(=O)NC(C)(c3ccccc3)C2=O)sc(C)c1C (stereo not drawn)	-2	/	/	/	/	/
CCN(CC)c1ccc2cc(-c3nc4ccccc4n3C)c(=O)oc2c1	4	34*	66	70*	-34	59
COc1cccc(Cn2c(NCC(C)C)nc3c2c(=O)n(C)c(=O)n3C)c1	/	-27	-2	19	27	74*
O=S(=O)(c1cccs1)N1CCN(CC(O)COc2cccc(Br)c2)CC1 (stereo not drawn)	1	6	55	94*	-6	3
Cc1ccc(-c2cn3cccnc3n2)cc1NC(=O)c1cccs1	-5	/	/	/	/	/
O=C(Nc1ccc([N+](=O)[O-])cn1)C1CC2CCC1C2 (stereo not drawn)	-1	/	/	/	/	/
COc1ccc(OC)c(N(CC(=O)Nc2cccnc2)S(=O)(=O)c2ccc(OC)c(OC)c2)c1	0	91*	-6	24	-91	90*
CCn1c(CNc2nc3ccccc3n2C(C)C)nc2ccccc21	0	62*	1	15	-62	-9
COc1cc(NC(=O)CN2C(=O)NC(C)(CC(C)C)C2=O)cc(OC)c1 (stereo not drawn)	-1	-16	-41	93*	16	-64
CC(C)CNc1nc2c(c(=O)n(C)c(=O)n2C)n1Cc1cccc(Br)c1	-1	-10	-3	26	10	-11
CC1CCCN(c2nc3ccsc3c(=O)s2)C1 (stereo not drawn)	0	-8	91*	92*	8	-7
COCc1cc(Sc2c(Cl)cccc2Cl)nc(-c2ccccc2)n1	0	-7	-28	-10	7	88*
CCC(C)NC(=O)CSc1nnc(-c2cc(-c3ccc(C)cc3)nc3ccccc23)n1N (stereo not drawn)	-1	-73	-17	-19	73*	0
CC(C)(C)c1ccc(OCC(=O)N/N=C/c2ccc(N3CCOCC3)cc2)cc1	-4	/	/	/	/	/
COC(=O)C(/C=N/OCc1ccc([N+](=O)[O-])cc1)NC(=O)c1ccccc1 (stereo not drawn)	-1	-44	1	2	44*	-3
SMILES	Phagocyt inh	IL1B NFkB inh	HUVEC tox TNFa	VCAM1 TNFa inh	IL1B NFkB pot	HUVEC tox IL1B
CN1CCN(c2ncnc3c2sc2nc(N4CCOCC4)c4c(c23)CCC4)CC1	/	-6	-10	26	6	-8
CCN1CCN(C(=O)Nc2ccccc2OC)CC1	/	4	1	-4	-4	92*
Cn1c(CN2CCN(c3ccc(Cl)cc3)CC2)nc2ccccc21	1	4	-15	9	-4	-29
C/C(N)=C(/C#N)C(=O)COC(=O)c1ccc(C)c(S(=O)(=O)N2CCCCC2)c1	0	-42	3	2	42*	0
COc1ccc(Cl)cc1NC(=O)CC(C)c1ccccc1 (stereo not drawn)	/	97*	2	-5	-97	80*
O=C(Cc1ccc(-n2cccc2)cc1)NC1CCCCCC1	/	/	-10	41*	/	/
O=C(Cn1cccc1C(=O)c1ccccc1)NCCCN1CCOCC1	3	11	0	0	-11	-9
N#Cc1c(NCc2ccccc2)ccnc1NCc1cccnc1	0	2	/	93*	-2	19
COc1cccc(CNC(=O)C(c2ccc(Cl)cc2)C(C)C)c1 (stereo not drawn)	-2	/	/	/	/	/
Cc1cc(C)c2c(n1)sc1c(N3CCOCC3)ncnc12	/	-6	11	61*	6	-6
Cc1ccc(NC2=C/C(=N/S(=O)(=O)c3cccs3)c3ccccc3C2=O)cc1C	2	/	/	/	/	/
O=C(Oc1csc(=S)n1C(=O)c1ccccc1)c1ccccc1	-1	22	86*	98*	-22	16
CCCn1c(N)c(C(=S)NC(=O)C2CC2)c(=O)n(C)c1=O	-6	/	/	/	/	/
Cn1c(SCC(=O)NC2CC2)nnc1-c1ccco1	-1	/	/	/	/	/
CCCN(CCC)CCNc1c(NC2CCN(C(=O)OCC)CC2)c(=O)c1=O	0	-11	-20	-4	11	4
O=C(c1cn(-c2ccccc2)nc1-c1ccncc1)N1CCCCC1	-2	24	/	-54	-24	92*
Oc1[nH]c2ccccc2c1N=Nc1nc2ccccc2s1	0	2	-8	-5	-2	-11
CCOC(=O)N1CCN(C(=O)c2cccc(NC(=O)c3ccco3)c2)CC1	-3	1	-20	6	-1	-33
Cc1ccc(C)c(C(=O)Cn2ncc(Cl)c(Cl)c2=O)c1	-1	43*	-6	17	-43	15
COc1cc(C2C3=C(Nc4ncnn42)c2ccccc2CC3)cc(OC)c1OC (stereo not drawn)	5	26	59	88*	-26	23
CC(C)n1c(NCc2nc3ccccc3n2C)nc2ccccc21	2	6	-16	15	-6	-13
COc1cccc(OC)c1NC(=O)CN1CCC(NC(=O)c2cccc(F)c2)CC1	/	2	92*	100*	-2	3
Cc1ccc(C(=O)N2CCN(c3ccc(Cl)cc3)CC2)cc1	-2	16	-11	-4	-16	88*
CCOC(=O)CSc1nc(C)cc(C)c1C#N	-1	50*	-2	-14	-50	-5
CN(c1ccccc1C(=O)Nc1ccc(S(=O)(=O)N2CCCC2)cc1)S(C)(=O)=O	-1	-2	-9	1	2	-104
